Screens: PubChem BioAssay, University of Kansas High Throughput Screening Laboratory
Pf apPOL inh: Pf-apPOL DNA polymerase inhibition | hit rate 0.25% among 210,000 | Recombinant Pf-apPOL, molecular beacon fluorescence, 1.5 h | inhibition, % at 10 µM
mHTT-CaM PPI inh: disrupts binding of mutant huntingtin to calmodulin | hit rate 3.6% among 190,000 | inhibition, % at 15 µM | AlphaScreen His-mHTT/GST-CaM binding, luminescence | P42858;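 also: 0% = both proteins with DMSO and 100% = one protein alone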
Starred values were filed as active, the others as inactive; ! = not confirmed by another sample. In the library only some 3.5% were active in any assay of this set; here they are far more common. Rule as the data show it: active = inhibition above about 50%; inactive = the rest.

SMILES | Pf apPOL inh | mHTT-CaM PPI inh
CC1(C)CC2CC(C)(CN2c2ccc(N3C(=O)C4CC=CCC4C3=O)cc2[N+](=O)[O-])C1 (stereo unspecified) | -15.8 | 41.0
O=C(COc1ccc(Cl)cc1)N1CCC2(CC1)Nc1ccccc1-n1cccc12 | -2.0 | 93.2*
CCN(CC)C(=O)CSc1nnc(-c2cccc(OC)c2)n1-c1ccccc1 | -3.6 | 0.6
O=C(C1CCCO1)N1CCn2c(nnc2-c2ccccc2)C1 (stereo unspecified) | -1.4 | 3.4
CC(=O)Nc1cccc(OC(NC(=O)/C=C/c2ccccc2)C(Cl)(Cl)Cl)c1 (stereo unspecified) | -5.2 | -4.0
CCOc1ccc(NC(=O)c2c(NC(=O)CNCCN3CCOCC3)sc3c2CCC3)cc1 | 0.2 | 81.3*
O=S(=O)(c1ccc(Cl)c(Cl)c1Cl)n1nnc2ccccc21 | -4.5 | -8.0
O=C(Nc1cnc(N2CCOCC2)nc1)c1cccc(F)c1 | -6.9 | 0.1
CCN(C(=O)c1ccc2[nH]c3c(c2c1)CN(C(C)=O)CC3)c1cccc(C)c1 | -3.8 | 84.2*
CN(C)c1ccc(C(O)(c2ccc(N(C)C)cc2)c2ccc(N(C)C)cc2)cc1 | -7.2 | 100.3*
O=C(C(Cc1ccccc1)N1C(=O)c2ccccc2C1=O)N1CCN(CCO)CC1 (stereo unspecified) | -6.9 | 5.0
N#CCOc1ccc2c(c1)OC(=Cc1cc(Br)cc3c1OCOC3)C2=O | -0.6 | -6.0
Cc1cc(C)cc(N2C(=O)CCC2(C)C(=O)NCCCOC(C)C)c1 (stereo unspecified) | 1.5 | -4.6
CCNC(=O)C1Cc2ccc(OC)cc2N2CCN(c3ccc(C)cc3)CC12 (stereo unspecified) | 1.3 | 64.1*
N#CC1=C(N)Oc2n[nH]c(-c3cccs3)c2C1c1cccs1 (stereo unspecified) | 2.2 | 7.0
COc1ccc(CCNC(=O)CN2N=C(c3ccc(Cl)cc3)CCC2=O)cc1OC | -17.6 | 15.0
O=C(Nc1cccc2cccnc12)C(=O)Nc1cccc2cccnc12 | 2.0 | -2.0
CCC(C)NC(=O)C1CC(c2ccc(F)c(C)c2)CN(C(=O)c2ccccc2)C1 (stereo unspecified) | 2.0 | 96.5*
COc1ccc(C(=O)ON=C2C(C)=CC(=O)C=C2C)cc1 | 1.0 | 55.0*
Oc1ccc(/C=C/c2nc(-c3ccccc3O)n(-c3ccccc3)n2)c(O)c1 | -76.9 | 96.0*
CCOC(=O)N1CCc2c(sc(NC(=O)c3cc(C)on3)c2C(=O)OC)C1 | -2.0 | -12.1
CN1CCC(N2CCN(C(=O)c3cc4cn(C5CCCC5)cc4s3)CC2)CC1 | -2.7 | 29.8
CCN(CC)CCCNC(=O)CC(C(=O)N1CCc2ccccc21)n1ccnc1 (stereo unspecified) | -5.3 | -2.0
CCOC(CCn1c(SCC(=O)NCCC2=CCCCC2)nc2ccccc2c1=O)OCC | 3.6 | 15.0
Oc1c(C(Nc2ccccn2)c2ccccc2Br)ccc2cccnc12 (stereo unspecified) | -0.8 | 99.0*
SMILES | Pf apPOL inh | mHTT-CaM PPI inh
CCCOc1ccc(C(=O)Nc2ccc(N3CCCC3)cc2)cc1 | -5.7 | 2.6
O=C(Cc1c(F)cccc1Cl)Nc1nnc(-c2ccsc2)o1 | 8.3 | 57.0*
O=C(Cc1cccs1)Nc1cccn2nc(C3CC3)nc12 | 60.9* | 34.8
COc1ccc(Cl)c2c1NC(c1ccc(F)cc1)C1CC=CC21 (stereo unspecified) | 6.3 | 50.0*
O=[N+]([O-])c1cc(F)c(N2CCCC2)cc1N1CCCCCC1 | -3.9 | 79.0*
COc1cc(/C=C/C(=O)Nc2ccc3nc(N4CCN(C)CC4)cc(C)c3c2)cc(OC)c1OC | -3.9 | 21.0
CN(C)c1ccc(Nc2cccc3nccnc23)cc1 | -8.4 | 61.2*
Cc1ccccc1C1C=C(c2ccc(Cl)cc2)Nc2ncnn21 (stereo unspecified) | 5.3 | 0.0
N#C/C(=C\c1ccc(I)o1)c1nc2ccccc2[nH]1 | 2.5 | -2.9
CC(=O)Nc1ccc(C2(C(=O)N3CCN(c4ccccc4)CC3)CCCCC2)cc1 | -0.9 | 91.0*
COc1ccc(C(=O)Nc2ccc(I)cc2)c(OC)c1 | -2.1 | 1.7
Cc1ccc(CNC(=O)c2cc3n(n2)CCCN(Cc2cccc(C)c2)C3=O)cc1 | -2.4 | -1.0
Cn1c(CC2CCN(S(=O)(=O)Cc3ccc(F)cc3Cl)C2)nc2cccnc21 (stereo unspecified) | -3.7 | 8.0
Cc1ccccc1OCC(=O)N1CCC(c2nc(C3CC3)n[nH]2)CC1 | -4.1 | 0.2
CN(CCc1ccncc1)C(=O)c1cc2cn(C3CC3)cc2s1 | 12.0 | 13.5
COc1cc(/C=C2\C(=O)NC(=O)N(c3ccc(F)cc3)C2=O)cc(Cl)c1O | -2.1 | 10.0
Cc1c(C2=N/C(=C/c3cccc(Cl)c3)C(=O)O2)cccc1[N+](=O)[O-] | 0.5 | -1.0
CC1=NN(c2ccccc2)C(=O)/C1=C/c1ccc([N+](=O)[O-])cc1 | -3.4 | 33.0
Cc1ccc(NC(NC(=O)Nc2ccccc2)C(Cl)(Cl)Cl)cc1 (stereo unspecified) | -0.8 | 85.0*
COc1ccc(C2CC(C(F)(F)F)n3nc(C(=O)NCc4ccccc4)c(Cl)c3N2)cc1 (stereo unspecified) | -0.6 | 4.0
CCOc1cccc2cc(C(N)=O)c(=Nc3ccc(OC)cc3)oc12 | 3.2 | 6.0
CC1CCc2cc(F)cc3c(O)c(C(=O)NCc4ccncc4)c(=O)n1c23 (stereo unspecified) | -87.3 | 12.0
O=Cc1ccc(-c2ccc([N+](=O)[O-])cc2)o1 | -6.0 | 4.6
COc1ccc(N=Cc2cc([N+](=O)[O-])cc([N+](=O)[O-])c2O)cc1Cl | -4.0 | 21.0
O=C(CN(c1ccccc1Cl)S(=O)(=O)c1ccccc1)NC1CCCCCC1 | -2.1 | -9.3
SMILES | Pf apPOL inh | mHTT-CaM PPI inh
CCOc1ccc(Nc2nc(-c3ccc(C)c(C)c3)cs2)cc1 | -8.7 | 24.7
O=C1CSC(c2ccc3c(c2)OCO3)N1c1ccc(Oc2ccccc2)cc1 (stereo unspecified) | -1.4 | 100.0*
CCSc1nnc(NC(=O)Cc2csc(NC(=O)c3cnccn3)n2)s1 | 44.3 | 88.4*
O=C(Nc1ccccc1)N1CCC(n2cnc3cc(Cl)ccc3c2=O)CC1 | -7.9 | -5.2
COc1ccc(N(CC(=O)Nc2ccc(Br)c(C)c2)S(C)(=O)=O)c(OC)c1 | -0.2 | 54.1*
CC(C)CN1CCn2cc(C(=O)N3CCN(c4cccc(Cl)c4)CC3)nc2C1 | -1.4 | 85.8*
COc1ccc(-c2nccc(C3CCCN(C(=O)Cc4ccc(F)cc4)C3)n2)cc1 (stereo unspecified) | 0.9 | 22.0
CCc1ccccc1NC(=O)C1CCN(c2cnc3nc(C)c(C)nc3c2)CC1 | 0.1 | 16.1
Cc1cc(C)cc(N2C(=O)CSC23C(=O)Nc2ccc(Br)cc23)c1 (stereo unspecified) | -9.7 | 56.0*
CC1CCCC(Nc2ccc(N3C(=O)CCC3=O)cc2[N+](=O)[O-])C1C (stereo unspecified) | -15.7 | 42.0
